The supplement of paper PMC6992640
Counter-ions that a name gives are not always drawn. ± gives the standard deviation of the averaged measurements.

Legend:
Assay in all cases: cell viability (% of vehicle); higher = less cytotoxic
Conditions in all cases: 10 µM; 72 h
HCI01 = test system: HCI01 (cells of a triple-negative basal-like breast cancer xenograft)
HCI03 = test system: HCI03 (cells of an ER-positive luminal breast cancer xenograft)
HCI09 = test system: HCI09 (cells of a triple-negative luminal androgen receptor type breast cancer xenograft)
HCI11 = test system: HCI11 (cells of an ER-positive luminal breast cancer xenograft)
HCI13 = test system: HCI13 (cells of an ER-positive luminal breast cancer xenograft)
HCI16 = test system: HCI16 (cells of a triple-negative basal-like breast cancer xenograft)
UCD52 = test system: UCD52 (cells of a triple-negative basal-like breast cancer xenograft)
WHIM2 = test system: WHIM2 (cells of a triple-negative basal-like breast cancer xenograft)
WHIM30 = test system: WHIM30 (cells of a triple-negative basal-like breast cancer xenograft)
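Also: PDX cells carrying CMV promoter-driven luciferase, viability read as total photon flux per second by IVIS imaging following D-luciferin, vehicle control 0.1% DMSO.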

SMILES | cell viability (HCI01) | cell viability (HCI03) | cell viability (HCI09) | cell viability (HCI11) | cell viability (HCI13) | cell viability (HCI16) | cell viability (UCD52) | cell viability (WHIM2) | cell viability (WHIM30)
Br.CN1CCCC1Cc1c[nH]c2ccc(CCS(=O)(=O)c3ccccc3)cc12 (configuration not stated) [Eletriptan HBr] | 91.4 ± 17 | 108 | 80.12 ± 0.74 | 86.1 | 83.7 ± 7.3 | 113 | 87 ± 9.9 | 83.3 ± 4.5 | 163 ± 24
O=C(NC(CO)C(O)c1ccc([N+](=O)[O-])cc1)C(Cl)Cl (configuration not stated) [Chloramphenicol] | 109 ± 15 | 128 | 102 ± 12 | 86.1 | 81.3 ± 6.8 | 90.9 | 92.9 ± 3.5 | 106 ± 27 | 100 ± 18
COCCc1ccc(OCC(O)CNC(C)C)cc1.COCCc1ccc(OCC(O)CNC(C)C)cc1.O=C(O)C(O)C(O)C(=O)O (configuration not stated) [Metoprolol Tartrate] | 126 ± 15 | 111 | 112 ± 13 | 95 | 81.4 ± 14 | 112 | 88.1 ± 13 | 94.4 ± 13 | 107 ± 2.7
COc1c(N2CCNC(C)C2)c(F)cc2c(=O)c(C(=O)O)cn(C3CC3)c12 (configuration not stated) [Gatifloxacin] | 99.3 ± 31 | 81.1 | 75 ± 10 | 124 | 82.6 ± 7.6 | 92.2 | 140 ± 6.7 | 59.6 ± 23 | 124 ± 24
CN1C(C(=O)Nc2ccccn2)=C(O)c2sccc2S1(=O)=O [Tenoxicam] | 122 ± 9.7 | 126 | 114 ± 24 | 89.7 | 64.9 ± 7.4 | 119 | 87.2 ± 4.1 | 123 ± 33 | 159 ± 5.4
Nc1ncnc2c1ncn2C1OC(CO)C(O)C1O (configuration not stated) [Adenosine] | 99.7 ± 3.6 | 123 | 90.4 ± 15 | 96.9 | 66.2 ± 4.5 | 97.7 | 95.7 ± 3.5 | 121 ± 34 | 124 ± 16
CC(=O)SCC(Cc1ccccc1)C(=O)NCC(=O)OCc1ccccc1 (configuration not stated) [Racecadotril] | 106 ± 19 | 111 | 92.8 ± 9.8 | 93.3 | 114 ± 8.9 | 104 | 65.6 ± 16 | 92.8 ± 1.4 | 79.3 ± 9
CCCCCCCCCCCCCCCCCCCCCCO [Docosanol (Abreua)] | 82.8 ± 2.5 | 93.4 | 82.5 ± 8 | 95.6 | 97.3 ± 27 | 84.5 | 76.5 ± 11 | 81.8 ± 19 | 102 ± 3
CCC1OC(=O)C(C)C(OC2CC(C)(OC)C(O)C(C)O2)C(C)C(OC2OC(C)CC(N(C)C)C2O)C(C)(O)CC(C)CN(C)C(C)C(O)C1(C)O.O.O (configuration not stated) [Azithromycin Dihydrate] | 110 ± 9 | 114 | 101 ± 10 | 112 | 144 ± 5 | 104 | 85.4 ± 1.5 | 102 ± 2.7 | 89 ± 1.7
Cc1cccc(Nc2ccccc2C(=O)O)c1C [Mefenamic Acid] | 103 ± 23 | 102 | 118 ± 43 | 98.1 | 113 ± 6.7 | 90.9 | 94.4 ± 5.6 | 109 ± 6 | 112 ± 1.5
COc1ccc(CN(CCN(C)C)c2ccccn2)cc1.O=C(O)/C=C\C(=O)O [Mepyramine maleate] | 93.8 ± 18 | 133 | 88.5 ± 12 | 93.9 | 85.6 ± 8.7 | 107 | 112 ± 8.7 | 94.4 ± 8.4 | 111 ± 6
c1ccc2[nH]c(-c3cscn3)nc2c1 [Thiabendazole] | 148 ± 9.3 | 160 | 82.8 ± 82 | 162 | 162 ± 8.2 | 119 | 167 ± 15 | 120 ± 13 | 102.2 ± 0.2
CN[C@H](CC(C)C)C(=O)N[C@H]1C(=O)N[C@@H](CC(N)=O)C(=O)N[C@H]2C(=O)N[C@H]3C(=O)N[C@H](C(=O)N[C@H](C(=O)O)c4cc(O)cc(O)c4-c4cc3ccc4O)[C@H](O)c3ccc(c(Cl)c3)Oc3cc2cc(c3O[C@@H]2O[C@H](CO)[C@@H](O)[C@H](O)[C@H]2O[C@H]2C[C@](C)(N)[C@H](O)[C@H](C)O2)Oc2ccc(cc2Cl)[C@H]1O [Vancomycin hydrochloride] | 125 ± 1.7 | 110 | 146 ± 38 | 92.4 | 195 ± 13 | 167 | 122 ± 7.7 | 107 ± 4.2 | 148 ± 22
Cl.O=C(O)C=Cc1ccc(Cn2ccnc2)cc1 [Ozagrel HCl] | 72.6 ± 40 | 135 | 100 ± 10 | 99.5 | 126 ± 10 | 122 | 87.7 ± 1.4 | 93.3 ± 30 | 140 ± 2.3
CC(=O)O.CC(=O)O.CCC(C)CC(C)CCCCCCCCC(=O)NC1CC(O)C(NCCN)NC(=O)C2C(O)CCN2C(=O)C(C(O)CCN)NC(=O)C(C(O)C(O)c2ccc(O)cc2)NC(=O)C2CC(O)CN2C(=O)C(C(C)O)NC1=O (configuration not stated) [Caspofungin Acetate] | 58.7 ± 28 | 115 | 84.5 ± 9.6 | 84.4 | 88 ± 5.7 | 115 | 71.4 ± 2.7 | 94.1 ± 40 | 119 ± 2.4
CNCC(O)c1cccc(O)c1.Cl (configuration not stated) [Phenylephrine HCl] | 110 ± 2.1 | 126 | 103 ± 22 | 105 | 78 ± 4.8 | 97.2 | 87.5 ± 4.1 | 86.1 ± 7.8 | 109 ± 7.6
COc1c(C)c2c(c(O)c1CC=C(C)CCC(=O)OCCN1CCOCC1)C(=O)OC2 [Mycophenolate Mofetil] | 141 ± 31 | 106 | 86.9 ± 23 | 103 | 81.8 ± 11 | 86.2 | 91.4 ± 22 | 112 ± 7.2 | 130 ± 30
CC(O)(P(=O)(O)O)P(=O)(O)O [Etidronate] | 94.3 ± 15 | 96.6 | 94.9 ± 14 | 85.2 | 107.1 ± 0.89 | 92.3 | 75 ± 5.3 | 150 ± 2.7 | 111 ± 11
Cl.Cl.Clc1ccc(Nc2nnc(Cc3ccncc3)c3ccccc23)cc1 [Vatalanib (PTK787) 2HCl] | 136 ± 53 | 104 | 54.7 ± 2.1 | 92.3 | 45.8 ± 8.3 | 76.5 | 55.4 ± 5 | 46 ± 19 | 93.2 ± 2.6

SMILES | cell viability (HCI01) | cell viability (HCI03) | cell viability (HCI09) | cell viability (HCI11) | cell viability (HCI13) | cell viability (HCI16) | cell viability (UCD52) | cell viability (WHIM2) | cell viability (WHIM30)
CCCCc1ncc(C=C(Cc2cccs2)C(=O)O)n1Cc1ccc(C(=O)O)cc1.CS(=O)(=O)O [Eprosartan Mesylate] | 156 ± 27 | 129 | 106 ± 17 | 120 | 108 ± 12 | 134 | 124 ± 9.7 | 123 ± 9.3 | 198 ± 22
CC(O)C1C(=O)N2C(C(=O)O)=C(SC3CNC(CNS(N)(=O)=O)C3)C(C)C12 (configuration not stated) [Doripenem] | 91.4 ± 3.9 | 103 | 143 ± 73 | 106 | 99.2 ± 19 | 85.2 | 82.7 ± 7.5 | 93.3 ± 19 | 90.3 ± 15
CC(C)(C)NC(=O)C1CCC2C3CCC4NC(=O)C=CC4(C)C3CCC12C (configuration not stated) [Finasteride] | 136 ± 20 | 115 | 103 ± 8.5 | 125 | 96.2 ± 4.9 | 99.8 | 81.1 ± 1.1 | 94 ± 1.5 | 156 ± 18
CC(C)(C)c1cc(NC(=O)Nc2ccc(-c3cn4c(n3)sc3cc(OCCN5CCOCC5)ccc34)cc2)no1 [Quizartinib (AC220)] | 168 ± 27 | 112 | 81.5 ± 1.3 | 111 | 94 ± 17 | 127 | 146 ± 29 | 74.2 ± 3.8 | 193 ± 34
CCOC(=O)C1OC1C(=O)NC(CC(C)C)C(=O)NCCC(C)C (configuration not stated) | 108 ± 6.8 | 118 | 97.6 ± 1.9 | 91.9 | 165 ± 7.1 | 70.3 | 97.4 ± 3.2 | 105 ± 38 | 99.6 ± 12
CCOC(=O)C(CCc1ccccc1)NC1CCc2ccccc2N(CC(=O)O)C1=O.Cl (configuration not stated) [Benazepril HCl] | 107 ± 11 | 159 | 130 ± 41 | 93.5 | 196 ± 40 | 161 | 130 ± 7.6 | 107 ± 13 | 170 ± 22
CNNCc1ccc(C(=O)NC(C)C)cc1.Cl [Procarbazine HCl] | 93.5 ± 4.4 | 90.5 | 96.1 ± 13 | 99.7 | 104 ± 21 | 87.6 | 79.7 ± 13 | 98 ± 16 | 83.91 ± 0.74
O=C(O)C=CC(=O)O.OCCOCCN1CCN(C2=Nc3ccccc3Sc3ccccc32)CC1.OCCOCCN1CCN(C2=Nc3ccccc3Sc3ccccc32)CC1 [Quetiapine Fumarate] | 186 ± 14 | 91.6 | 81.6 ± 5.6 | 123 | 83 ± 0.84 | 163 | 78.8 ± 2 | 128 ± 7 | 154 ± 6.5
OCCOc1ccc(C(=C(CCCl)c2ccccc2)c2ccccc2)cc1 [Ospemifene] | 117 ± 33 | 139 | 99.6 ± 30 | 106 | 91 ± 2.3 | 146 | 86.3 ± 1.5 | 78.5 ± 5.9 | 148 ± 10
COC(=O)C1=C(C)NC(C)=C(C(=O)OCC(C)C)C1c1ccccc1[N+](=O)[O-] (configuration not stated) [Nisoldipine] | 98.3 ± 32 | 109 | 27.4 ± 1.6 | 74 | 93.1 ± 39 | 180 | 84.1 ± 5.2 | 88.6 ± 17 | 123 ± 16
O=C(O)CCCN1CCC(OC(c2ccc(Cl)cc2)c2ccccn2)CC1.O=S(=O)(O)c1ccccc1 (configuration not stated) [Bepotastine Besilate] | 155 ± 45 | 131 | 112 ± 1.6 | 96.6 | 121 ± 6.6 | 128 | 87.6 ± 21 | 87.7 ± 5.1 | 138 ± 10
CC#CC1(O)CCC2C3CCC4=CC(=O)CCC4=C3C(c3ccc(N(C)C)cc3)CC21C (configuration not stated) [Mifepristone] | 113 ± 13 | 99.2 | 72.6 ± 18 | 73.5 | 47.5 ± 0.63 | 89.3 | 73.3 ± 6.9 | 89.7 ± 2.1 | 93.3 ± 3
COc1cc2nccc(Oc3ccc(NC(=O)C4(C(=O)Nc5ccc(F)cc5)CC4)cc3)c2cc1OC | 108 ± 6.6 | 114 | 91.5 ± 2 | 88.9 | 97.7 ± 13 | 93.8 | 88.3 ± 15 | 90.1 ± 11 | 116 ± 3.4
CCC(CO)NCCNC(CC)CO.Cl.Cl (configuration not stated) [Ethambutol HCl] | 98.6 ± 2.4 | 122 | 102 ± 7.8 | 103 | 146 ± 15 | 102 | 86.7 ± 3 | 93.4 ± 21 | 153 ± 7.2
CN1CCC(=C2c3ccccc3CCn3c(C=O)cnc32)CC1 [Alcaftadine] | 94.1 ± 31 | 117 | 94.3 ± 18 | 86.9 | 120 ± 20 | 124 | 92.4 ± 10 | 97.9 ± 3.4 | 114 ± 6.9
O=C(CCc1ccc(O)cc1)c1c(O)cc(O)cc1OC1OC(CO)C(O)C(O)C1O (configuration not stated) [Phloridzin] | 104 ± 31 | 123 | 98.1 ± 10 | 97.7 | 106 ± 6.1 | 115 | 105 ± 4.7 | 96.2 ± 9.1 | 97.2 ± 7.4
Cc1ccccc1C(OCCN(C)C)c1ccccc1.O=C(O)CC(O)(CC(=O)O)C(=O)O (configuration not stated) [Orphenadrine Citrate] | 145 ± 33 | 130 | 104 ± 1.3 | 90.9 | 108 ± 15 | 138 | 68.3 ± 6.3 | 83.3 ± 17 | 100 ± 7.5
CC1(C)SC2C(NC(=O)C(N)c3ccccc3)C(=O)N2C1C(=O)[O-].[Na+] (configuration not stated) [Ampicillin] | 101.47 ± 0.042 | 101 | 104 ± 9.8 | 84.6 | 86.7 ± 9.1 | 78.9 | 83.5 ± 3.9 | 77.9 ± 1.1 | 112 ± 20
COc1cc(Nc2ncc3c(n2)-c2ccc(Cl)cc2C(c2c(F)cccc2OC)=NC3)ccc1C(=O)O [MLN8237 (Alisertib)] | 80 ± 15 | 118 | 106 ± 32 | 100 | 94.9 ± 14 | 87.9 | 64.6 ± 12 | 80.1 ± 8.5 | 156 ± 12
